Pf growth 96h = Primary qHTS for delayed death inhibitors of the malarial parasite plastid, 96 hour incubation; P. falciparum luciferase reporter growth, 96 h; Potency, µM (series often up to 28.7 µM), most hits filed as inhibitors; actives 6.9% (n = 320,000); AID 504834, 2011
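Parasite growth measured via integrated firefly luciferase reporter in P. falciparum. Infected erythrocytes at 2% hematocrit, 0.05% parasitemia final were treated 96 hours at 37 C under 5% CO2, and luminescence was read.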
Shiga toxin inh = A qHTS for Small Molecule Inhibitors of Shiga Toxin. AID 2315, 2010. inhibition, % at 38.7 µM. actives 9.2% (n = 290,000). Vero cells, Shiga toxin protein synthesis inhibition reporter; in the data active = inhibition mostly above about 28%, no sharp cut-off; inactive = mostly below about 43%
Pf growth 48h = Primary qHTS for delayed death inhibitors of the malarial parasite plastid, 48 hour incubation; P. falciparum luciferase growth in erythrocytes, 48 h; Potency, µM (doses to about 28.7 µM), usual class: inhibitors; actives 5.9% (n = 310,000); AID 504832, 2011
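In quantitative HTS format, infected erythrocytes bearing luciferase-reporter parasites were treated for a single generation at 37 C. Luminescence after adding detection reagent served as the growth measure.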
HCMV inh = qHTS Assay for inhibitors of the human cytomegalovirus (HCMV). HFF cells, HCMV-luciferase reporter, 72 h; hits give low values. activity change, negative = inhibition, % at 57.5 µM. actives 4.5% (n = 410,000). AID 1259415, 2018; in the data active = activity change below about -60%; inconclusive = no clear call, values can overlap the other calls; inactive = above about -39%
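Human foreskin fibroblasts infected with luciferase-reporter HCMV at MOI 1 PFU/cell, compounds at two doses. Luciferase measured 72 h post infection; normalized to buffer-only basal and Salinomycin (10uM) controls.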
Cycloheximide cs = Cycloheximide Counterscreen for Small Molecule Inhibitors of Shiga Toxin; cell reporter, cycloheximide protein synthesis inhibition counterscreen; max response, %; AID 2314, 2010; actives 12% (n = 300,000); in the data active = max response mostly above about 13%, no sharp cut-off; inactive = mostly below about 14%; note: read at 38.3 µM for the half of the compounds with a filed dose
Hits are given with their value; . = inactive; ? = inconclusive; / = no result given; [ ] = remark or other dose. An excerpt weighted towards active compounds, which were near 20% of everything screened. Unless noted, calls come from the whole dose curve; as a rule, active = well fitted inhibition curve with a large enough effect; inconclusive = small, poorly fitted or top-dose-only effect, or another doubt; inactive = no such curve, though single readings can be large or run the other way.

SMILES	Pf growth 96h	Shiga toxin inh	Pf growth 48h	HCMV inh	Cycloheximide cs
OC(COc1cccc2ccccc12)CN1CCCC1 (configuration not stated)	.	.	.	.	.
CCOC(=O)c1c(C)[nH]c(CCC(=O)Nc2ccc(C)c(F)c2)c1C	/	/	/	.	/
O=C(NC(=S)NC1CCS(=O)(=O)C1)c1ccccc1Br (configuration not stated)	5.9µM	.	.	.	.
Cc1cc(-c2ccc(Br)cc2)n[nH]1	.	81.7	.	.	31.2
CN(CCN(C)C(C)(C)C)C(=O)C(c1ccccc1)c1ccccc1	.	.	.	.	.
CC[C@@]1(C(=O)OC)N[C@H](CN(C)S(=O)(=O)c2ccc(C(C)(C)C)cc2)[C@@H]2C(=O)N(Cc3ccccc3)C(=O)[C@@H]21	/	/	/	.	/
CC(Oc1ccc2c(-c3ccccc3)cc(=O)oc2c1)C(=O)NC(Cc1c[nH]c2ccc(O)cc12)C(=O)O (configuration not stated)	.	.	.	-76.7	.
Cc1[nH]c2ccc(C(=O)OCCN(C)C)cc2c1C	4.7µM	.	.	.	.
CCOC(=O)c1[nH]c2ccc(F)cc2c1NC(=O)CN1CCN(C/C=C/c2ccccc2)CC1	5.9µM	.	9.3µM	.	.
N#Cc1cc2c(=O)n3ccccc3nc2n(-c2ccc(Cl)cc2)c1=O	.	.	.	-60	.
COC(=O)C1=CN(c2ccc(F)cc2)C(N)=C(C#N)C1c1ccccc1 (configuration not stated)	/	/	/	.	/
Cc1[nH]n(-c2ccccc2)c(=O)c1/C=N/NC(=O)c1cccc([N+](=O)[O-])c1	?	.	.	-104	.
Cc1ccc(CCNc2nc3c(S(=O)(=O)c4ccc(C)cc4)nnn3c3ccsc23)cc1	/	/	/	.	/
O=C(COCc1cc(-c2cccs2)on1)NCc1ccc(Cl)cc1	/	/	/	.	/
O=C(Nc1cccnc1)c1ccc(COc2ccccc2Br)o1	.	.	?	.	.
CNC(=O)c1csc(-c2ccc(C)cc2)n1	.	45.2	.	.	23.8
O=C(/C=C/c1c(Cl)nc2ccccn12)Nc1ccc(F)cc1	?	.	?	.	14.8
Cc1cc(OCc2nc(-c3cccs3)no2)cc(C)c1Cl	.	42	/	.	37
Cc1cccc(C(=O)OCC(=O)N2c3ccccc3CC2C)c1C (configuration not stated)	/	/	/	.	/
S=C1NCCOCCNC(=S)NCCOCCOCCN1	.	.	.	.	.
Cc1ccc(O)c(-c2cc(-c3cccc(Br)c3)n[nH]2)c1	.	98	.	.	45
CCN(C(=O)CN1C(=O)NC2(CCc3ccccc32)C1=O)C1CCCCC1 (configuration not stated)	.	/	.	-100	/
Cc1c(-c2ccc(Cl)cc2)oc(=O)c2c(N)n(-c3ccccc3)nc12	.	.	.	.	24
C/C=C(\C)C(=O)Nc1cccc(C2=NOC3(C2)C[C@@H](C(N)=O)N(C(=O)c2ccccc2C(=O)c2ccccc2)C3)c1 (some centres not stated)	?	.	?	.	.
Cc1cccc(NC(=O)c2ccc3nc(N4CCOCC4)sc3c2)c1C	?	16	?	.	.
SMILES	Pf growth 96h	Shiga toxin inh	Pf growth 48h	HCMV inh	Cycloheximide cs
CC(C)(C)OC(=O)N/N=C/c1ccc(N2CCOCC2)s1	?	89	.	.	55
COc1ccc(C(=O)c2ccc(OC)cc2O)c(O)c1	.[5.75 µM]	.	?	.	.
CCOc1ccc(C(=O)NCCN2CCOCC2)cc1	.	.	.	.	.
O=C(N/N=C/c1sc(=O)n(-c2ccccc2)c1Cl)c1ccncc1	?	66.9	?	-85.7	20.1
Cc1ccc(-n2c(C)nc3c(cnn3-c3ccccc3Cl)c2=O)cc1C	3.7µM	.	/	.	.
Cc1ccc2nc(/C(C#N)=C\c3cc(C)n(-c4cccc([N+](=O)[O-])c4)c3C)[nH]c2c1	3.3µM	.	/	.	.
Cc1ccccc1NC(=O)c1cc2c(C)nc3ccccc3c2o1	.	.	?	-83	.
O=[N+]([O-])c1ccc(-c2nnc(S)n2-c2ccccc2)cc1	.	/	.	/	28
Cc1n[nH]c(C)c1CCN(C)Cc1cn(C)nc1-c1ccccc1F	.	.	.	.	.
COc1ccccc1/C=N/NC(=O)C(=O)NCc1cccnc1	?	.	.	.	.
Cc1ccc(C(=O)Nc2ccc(Cl)cc2C)c(Cl)c1	.	100.3	.	.	26.6
COc1ccc(CNC(=O)C(C)n2ccc3cc(S(=O)(=O)N4CCCC4)ccc32)cc1OC (configuration not stated)	/	/	/	.	/
CC(=O)c1c(C(C)=O)c(C)n(-c2ccc3ncccc3c2)c1C	.	.	.	?	.
CC(C)c1ccc(C(=O)OCC(=O)NC2CCCC2)cc1	.	.	.	.	27
COc1ccc(CCN(Cc2ccccn2)C(=S)Nc2ccccc2Cl)cc1OC	13.1µM	.	?	.	.
CN(C(=O)CSc1cn(CC(=O)N2CCCC2)c2ccccc12)c1ccccc1	/	/	/	.	/
C=CCn1c(COc2ccccc2)nc2ccccc21	.	44	.	.	29
COC(=O)c1nn(-c2ccc(-c3ccccc3)cc2)cc1O	.	.	.	.	29
Cc1cccc(-n2c(CNC(=O)c3ccc(S(=O)(=O)N(C)C)cc3)nnc2SCC(=O)Nc2ccc(F)cc2)c1	?	.	12µM	.	.
Cc1nnc(SCC(=O)Nc2sccc2C(N)=O)s1	.	/	.	.	/
CCCC(=O)Nc1nc2c(s1)COc1ccccc1-2	.	31	.	?	24
C/C(N)=C(/C#N)C(=O)COC(=O)COc1ccc(Cl)cc1	.	.	.	.	.
CC1CCCN(C(=O)C(C)Nc2cc(Cl)ccc2N2CCOCC2)C1 (configuration not stated)	0.66µM	.	?	.	.
COc1ccc(CC(=O)NC2CC(C)(C)NC(C)(C)C2)cc1	?	.	.	.	.
O=C(NCc1ccccc1)c1cccc(COc2ccc(Cl)cc2)c1	.	199.5	.	.	130.5
NC(CSSCC(N)C(=O)O)C(=O)O (configuration not stated)	.	.	.	/	.
Cc1ccc(CN2CCCn3nc(C(=O)NCCc4ccccc4Cl)cc3C2=O)cc1	/	/	/	.	/

Screening results: PubChem, National Center for Advancing Translational Sciences (NCATS)
